Assay results taken from PubChem BioAssay (NCI).
About 83,000 compounds went through this panel and 20% of them were active in at least one assay; those are over-represented in the sample as a whole.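 Note: values are percent growth. 100 is the growth of untreated cells, values between 100 and 0 indicate rising inhibition; between -100 and 0 indicates cell death.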 Values without a mark were called inactive. Calls of active or inactive are those of the source. Rule for the calls: active = growth percent below 10; inactive = the rest.

Assays:
Assay in all cases: NCI-60 one-dose screen, 48 h (100 = growth as untreated, 0 = no growth, -100 = all killed)
Settings in all cases: 10 µM unless noted
[1] = tested on: NCI-H23 lung
[2] = tested on: NCI-H226 lung
[3] = tested on: NCI-H322M lung
[4] = tested on: HOP-62 NSCLC
[5] = tested on: NCI-H460 lung
[6] = tested on: HOP-92 NSCLC
[7] = tested on: NCI-H522 lung
[8] = tested on: A549/ATCC NSCLC
[9] = tested on: 786-0 renal
[10] = tested on: COLO 205 colon

Compound | growth [1] | growth [2] | growth [3] | growth [4] | growth [5] | growth [6] | growth [7] | growth [8] | growth [9] | growth [10]
CCc1cccc2c1S/C(=C/c1ccc(Cl)cc1)C2=O | 79.6% | 87.2% | 85.4% | 80.9% | 102% | 83.5% | 91.7% | 97.4% | 100% | 108%
COc1ccc2nc(NCCCNCCO)c3sc4ccc(F)cc4c(=O)c3c2c1 | 62.7% | 87.9% | 67.8% | 74% | -72.8% (active) | 12.2% | 45.6% | 49.2% | 56.7% | -49.3% (active)
O=C1/C(=C/c2ccc(F)cc2)Sc2c(Br)cccc21 | 50% | 79.4% | 72.6% | 69.1% | 93.6% | -3.06% (active) | 70.9% | 68.9% | 100% | 105%
NCCCNc1nc2ccccc2c2c(=O)c3cccc(F)c3sc12 | 50.5% | 64.1% | 46.8% | 48.1% | -57% (active) | 35.8% | 38.7% | 24% | 52.6% | -43.7% (active)
CN1CCN(c2ccc(-c3cnc4c(-c5csc6ccccc56)cnn4c3)cc2)CC1 | 14.3% | -5.69% (active) | 10.2% | -35.2% (active) | -78.2% (active) | 0.36% (active) | -60.8% (active) | -76.9% (active) | -68.5% (active) | -80.9% (active)
N#Cc1cccc(NC(=O)c2cc(-c3ccc(F)cc3F)ccc2O)c1 | 1.56% (active) | 3.58% (active) | 1.78% (active) | 23% | 6.49% (active) | -24.2% (active) | -3.38% (active) | 27.3% | 31.1% | 107%
CNc1nc2c(s1)C(c1cc(F)ccc1F)CC(=O)N2 (stereo not given) | 85.9% | 84.8% | 92.2% | 69.1% | 82.3% | 85.5% | 51.3% | 87% | 83.9% | 83.7%
CCN(CC)Cc1cc(Nc2c3ccc(Cl)cc3nc3ccc(OC)cc23)ccc1O | 65.7% | 86% | 62.5% | 80.5% | 34.9% | 60.5% | 39% | 52.4% | 47.3% | 5.97% (active)
Clc1ccc2c(c1)N(CCCN1CCCC1)c1ccccc1S2 | 62.5% | 88.2% | 36.3% | 56.4% | 30% | -4.23% (active) | 71.1% | 58.6% | 45.1% | -30.8% (active)
O=C(Nc1ccc(Br)cc1F)c1cc(Br)ccc1O | 0.13% (active) | -1.23% (active) | -4.81% (active) | 13% | 3.37% (active) | -14.6% (active) | -7.77% (active) | 8.21% (active) | 7.72% (active) | 85.6%
CCOC(=O)Cn1c(=O)c2c(c3ccccc3n2C)n2nnc(-c3ccccc3)c12 | 102% | 128% | 115% | 95.5% | 102% | -15.2% (active) | 92.6% | 106% | 104% | 114%
COc1ccc2cc(C(C)C(=O)Nc3ccc(-c4n[nH]c(=S)n4C4CCCCC4)cc3)ccc2c1 (stereo not given) | 90.2% | 95.3% | 114% | 84.3% | 43.2% | 43.4% | 64.8% | 41.2% | 78.4% | 75.5%
Cc1ccc(-c2nc(N3CCN(CC(=O)Nc4ccc(Cl)cc4)CC3)c3ccccc3n2)cc1 | 94% | 92.9% | 91.1% | 103% | 98.4% | 114% | 83.6% | 77.4% | 92.1% | 102%
NCCCNc1nc2ccccc2c2c(=O)c3cc(F)cc(F)c3sc12 | 84% | 92.5% | 84.5% | 78.9% | -75.1% (active) | 36% | 92.7% | 78.1% | -88.8% (active) | 63.6%
COc1cccc(-c2nc(-c3ccc(NS(=O)(=O)c4ccccc4)cc3)[nH]c2-c2ccnc(Br)c2)c1 | 25.8% | 37.3% | 32.4% | 26.5% | 16.7% | 24.5% | 20.7% | 29% | 20% | 35.5%
C=C1C(=O)O[C@H]2[C@H]1CC/C(COC(=O)CCSSCCC(=O)OC/C1=C/CC[C@@]3(C)O[C@H]3[C@H]3OC(=O)C(=C)[C@@H]3CC1)=C\CC[C@@]1(C)O[C@@H]21 | 26.4% | 78.1% | 94.6% | 72.3% | 64% | -57.7% (active) | -79.8% (active) | 60.8% | -70.9% (active) | -72.5% (active)
COc1ccc(-c2ncnc3c2ncn3CC#CCCl)cc1 | 59.1% | 56.5% | 92% | 77.5% | 67.8% | 9.39% (active) | 49% | 60.1% | 36.4% | 80%
COc1ccn2c(C(C)=O)cc(C(=O)c3ccc4c(c3)Sc3ccccc3N4)c2c1 | 28.3% | 26% | 42.8% | 20.2% | 4.07% (active) | 31.2% | -21.5% (active) | 10.5% | 10.7% | -41% (active)
O=S(=O)(Nc1ccc(-c2nc(-c3cccc(OCCN4CCOCC4)c3)c(-c3ccnc(Br)c3)[nH]2)cc1)c1ccccc1 | 35.5% | 48.1% | 53.5% | 40.3% | 28.4% | 22% | 32.8% | 30.4% | 13.2% | 39.3%
COc1ccc(/C=C(/C#N)n2nnc3cccc(F)c32)cc1 | 14.6% | 60.4% | 25.2% | 38.1% | 4.61% (active) | -2.46% (active) | -24.6% (active) | 37% | 10.6% | 1.85% (active)
CCCCCCCCCCCCCCCCCCOc1ccc(CC(=O)OCC[N+](C)(C)C)cc1 | 93.3% | 95.1% | 103% | 108% | 100% | 103% | 95.7% | 94.6% | 93% | 115%
c1ccc2cc(C[n+]3ccn(CCCCCCCCCCCCn4cc[n+](Cc5ccc6ccccc6c5)c4)c3)ccc2c1 | -80.3% (active) | -42.1% (active) | -18.4% (active) | -58% (active) | -69.9% (active) | -68.2% (active) | -74.2% (active) | -74.2% (active) | 1.28% (active) | -67.5% (active)
Cc1ccc(-c2cnc3sc(C(=O)NCCc4ccccc4)c(C)n23)cc1 | 95.4% | 78.6% | 91.6% | 89.1% | 102% | 91.1% | 91.7% | 109% | 97.7% | 116%
CSc1ccc2c(c1)c(CCN)c(C)n2Cc1ccc(Cl)c(Cl)c1 | -89.7% (active) | -59.8% (active) | -83% (active) | -78.2% (active) | -70.6% (active) | -91.6% (active) | -76.5% (active) | -77.9% (active) | -76.1% (active) | -75.8% (active)
COc1cccc(-c2nn(-c3ccccc3)cc2-c2ccnc(N3CCOCC3)c2)c1 | 82.4% | 93.9% | 98.7% | 96.2% | 91.3% | 66.3% | 71.4% | 86.8% | 99% | 98.5%
CC/C=C\C[C@@H]1C/C=C2/C(=O)C=C[C@H]2C/C=C\CCCC(=O)O1 | -32.1% (active) | -20% (active) | -54.5% (active) | -14% (active) | -48.6% (active) | -25.8% (active) | -83.4% (active) | -26.7% (active) | -88.4% (active) | -64.2% (active)
O=C(Oc1cccc2ccccc12)Oc1cccc2ccccc12 | 90.9% | 98.5% | 104% | 96.1% | 110% | 62.8% | 93.8% | 107% | 110% | 127%
